Reference: PubChem BioAssay
Results with a measured potency or affinity are listed apart. Results filed as inconclusive are left out. Activity calls are given as the source filed them. Unless noted, the rule behind the calls is not given here.

What was measured:
[1] = RMG-1 ovarian cancer cell viability loss – cherry-pick, dose response (AID 687029;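 active = signal drop whose fitted half-maximal concentration is at most twice the top valid dose, in every test run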;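 note: cells exposed to compound for 96 hours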)
[2] = IOSE-T80 viability loss, PAX8-independent line – cell-based, cherry-pick, selectivity assay for PAX8 inhibitor project, dose response (AID 687032;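 active = fitted half-maximal concentration for viability loss no higher than twice the top valid dose, in every repeat run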;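 note: cells exposed to compound for 96 h before reading; 0% = neutral control wells and -100% = 2 µM mitoxantrone kill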)
[3] = general cell-killing toxicity readout – plate reader, dry powder samples, cytotoxicity control for PAX8 inhibitor project, dose response (AID 743021)
[4] = A2780 cell killing – plate reader, dry powder samples, cytotoxicity control, dose response (AID 743046);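 note: 0% = neutral control wells and -100% = cytotoxic reference compound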
[5] = IGROV1 cell killing – plate reader, dry powder samples, PAX8 inhibitor project, dose response (AID 743043);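 note: more negative means fewer viable cells or more cytotoxicity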
[6] = toxicity toward immortalized ovarian surface epithelium – cell-based, plate reader, dry powder samples, cytotoxicity control for PAX8 inhibitor project, dose response (AID 743045);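 note: 0% = neutral control median and -100% = positive control median; more negative values mean more cell killing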
[7] = OVCAR8 cell viability loss – plate reader, dry powder samples, PAX8 project, dose response (AID 743197)
[8] = A549 cell cytotoxicity, dose response, cytotoxicity control, plate reader, cherry-pick, antagonist series (AID 743412);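 note: 0% = neutral control wells and -100% = positive control wells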
[9] = toxicity toward HepG2 liver cells – cell-based, plate reader, cherry-pick, antagonist series, cytotoxicity control, dose response (AID 743416);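 note: 0% = neutral control wells and -100% = positive control wells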
[10] = OVCAR-3 cell viability loss – plate reader, dry powder samples, PAX8 inhibitor project, dose response (AID 743044); conditions: max activity: at 35 µM, stronger effect = lower value unless noted
[11] = CMV-driven luciferase expression suppression in HEK293 – cell-based, luminescence, dry powder, counter-screen for Pax8 inhibitor project, dose response (AID 743020;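 active = signal-lowering compounds whose fitted half-maximal concentration is at or below twice the top tested dose in every run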;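 note: HEK293 cells stably expressing the CMV luciferase reporter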)

Measured: max activity

C[C@H](CO)N1C[C@H](C)[C@H](CN(C)Cc2ccc(C(=O)Nc3ccccc3N)cc2)Oc2ccc(N(C)C)cc2C1=O
inactive: [1] | [2] | [3] | [4]

COc1ccccc1C#Cc1ccc([C@H]2[C@H](C#N)N(C(=O)C3CCC3)[C@H]2CO)cc1
inactive: [1] | [2] | [5] | [4]

COc1ccc(NC(=O)N2CCCCN3[C@H](C2)[C@@H](c2ccc(C#Cc4ccccc4)cc2)[C@@H]3CO)cc1
inactive: [1] | [2] | [5] | [6] | [4]

COc1ccccc1C#Cc1ccc([C@H]2[C@H](C#N)N(C(=O)C3CC3)[C@H]2CO)cc1
inactive: [1] | [2] | [5] | [6]

NS(=O)(=O)c1ccc(CCN2C(=O)/C(=C\c3ccc(Cl)cc3)SC2=S)cc1
inactive: [1] | [2] | [3] | [4]

O=C(C[C@H]1C[C@@H]2c3cc(NS(=O)(=O)c4ccc(F)cc4)ccc3O[C@@H]2[C@@H](CO)O1)N1CCc2ccccc2C1
inactive: [1] | [2] | [5] | [6] | [4]

Cc1ccc(S(=O)(=O)Nc2ccc3c(c2)C(=O)N([C@H](C)CO)C[C@@H](C)[C@@H](CN(C)Cc2ccc(C(F)(F)F)cc2)OCCCC[C@H](C)O3)cc1
inactive: [1] | [2] | [3] | [6] | [7]

Nc1ccc(-c2nc3ccc(C(=O)O)cc3s2)cc1
inactive: [1] | [2] | [8] | [9]

C[C@@H]1CCCCO[C@@H](CN(C)S(=O)(=O)c2ccccc2)[C@H](C)CN([C@H](C)CO)C(=O)c2cc(NC(=O)Nc3ccc(C(F)(F)F)cc3)ccc2O1
inactive: [1] | [2] | [6] | [4] | [7]

O=C(Nc1cccc(C(=O)O)c1)Nc1ccc2c(c1)OCO2
inactive: [1] | [2] | [3] | [8] | [9]

C[C@H]1CCCCO[C@H](CN(C)S(=O)(=O)c2ccccc2)[C@@H](C)CN([C@@H](C)CO)C(=O)c2cc(NS(=O)(=O)c3ccc(Cl)cc3)ccc2O1
inactive: [1] | [2] | [5] | [6]

C[C@@H]1CN([C@H](C)CO)C(=O)c2cc(NS(=O)(=O)c3ccccc3)ccc2O[C@@H](C)CCCCO[C@H]1CN(C)Cc1ccc(C(F)(F)F)cc1
inactive: [1] | [2] | [3] | [4]

C[C@H](CO)N1C[C@H](C)[C@@H](CN(C)Cc2ccc(C(F)(F)F)cc2)OCCCC[C@H](C)Oc2ccc(NS(=O)(=O)c3ccc(F)cc3)cc2C1=O
inactive: [1] | [2] | [6] | [7]

Cn1nnnc1Sc1ncnc2scc(-c3cccc(Br)c3)c12
inactive: [1] | [2] | [3] | [9]

CCCC#Cc1ccc([C@H]2[C@@H](C#N)N(C(=O)C3CCCCC3)[C@H]2CO)cc1
inactive: [1] | [2] | [5] | [6]

C[C@H](CO)N1C[C@H](C)[C@@H](CN(C)Cc2ccc(C(F)(F)F)cc2)Oc2ccc(NS(=O)(=O)c3ccc(Cl)cc3)cc2CC1=O
inactive: [1] | [2] | [6] | [4]

O=C1CN(S(=O)(=O)Cc2ccccc2)C[C@H]2[C@H](c3ccc(C#Cc4ccc(F)cc4)cc3)[C@H](CO)N12
inactive: [1] | [2] | [5] | [6] | [4] | [7]

COc1ccc(S(=O)(=O)N(C)C[C@@H]2OCCCC[C@H](C)Oc3ccc(NS(=O)(=O)c4ccc(Cl)cc4)cc3C(=O)N([C@H](C)CO)C[C@@H]2C)cc1
inactive: [1] | [2] | [5] | [6] | [4] | [7]

N#C[C@@H]1[C@@H](c2ccc(C#Cc3ccccc3F)cc2)[C@H](CO)N1C(=O)C1CCCCC1
inactive: [1] | [2] | [3] | [4]

C[C@@H]1CN([C@@H](C)CO)C(=O)Cc2cc(NC(=O)Cc3ccccc3)ccc2O[C@H]1CN(C)Cc1ccc(-c2ccccc2)cc1
inactive: [1] | [2] | [5] | [10] -33% | [6] | [4] | [7]

COc1cccc(C#Cc2ccc([C@H]3[C@@H](CO)N(C(=O)C4CCCCC4)[C@H]3C#N)cc2)c1
inactive: [1] | [2] | [5] | [6] | [7]

C[C@@H]1CCCCO[C@H](CN(C)Cc2ccc(Cl)c(Cl)c2)[C@@H](C)CN([C@@H](C)CO)C(=O)c2cc(NS(=O)(=O)c3ccccc3)ccc2O1
inactive: [1] | [2] | [6] | [4] | [7]

COc1ccccc1S(=O)(=O)N(C)C[C@H]1Oc2cc(C#CCC3CCCC3)ccc2S(=O)(=O)N([C@@H](C)CO)C[C@H]1C
inactive: [1] | [2] | [5] | [10] 9.23% [at 16 µM, stronger effect = lower value] | [6] | [4] | [7]

COc1cccc(C#Cc2ccc([C@H]3[C@@H](CO)N(C(=O)c4ccccn4)[C@H]3C#N)cc2)c1
inactive: [1] | [2] | [6] | [4]

COc1ccc(CN(C)C[C@H]2OCCCC[C@H](C)Oc3ccc(NC(=O)Nc4ccc(C(F)(F)F)cc4)cc3C(=O)N([C@@H](C)CO)C[C@H]2C)cc1
inactive: [1] | [11]

CCOc1ccc(NC(=O)Nc2cccc(C(=O)O)c2)cc1
inactive: [1] | [11]

OC(c1cc(-c2ccc(C(F)(F)F)cc2)nc(C(F)(F)F)c1)C1CCCCN1 (configuration not stated)
inactive: [1] | [11]

CCOC(=O)c1c2c(n(Cc3ccccc3)c1C)C(=O)C(=O)c1ccccc1-2
inactive: [1] | [11]

CC(C)=CCC/C(C)=C/CN1C(=O)N(c2ccc(F)cc2)[C@H]2C[C@@H](c3ccccc3)[C@@H](C)[C@@H](C(=O)N3CCOCC3)C[C@H]21
inactive: [1] | [11]

O=[N+]([O-])c1c(Nc2cccc(O)c2)cc(Cl)c2nonc12
inactive: [1] | [11]

NC1=C(Cl)C(=O)c2ccc(S(N)(=O)=O)cc2C1=O
inactive: [1] | [11]

COc1ccc(OC)c(N(CCN2C(=O)c3ccccc3C2=O)C(=O)CCl)c1
inactive: [1] | [11]

Cc1ccc2nc(NNC(=O)c3ccc(S(=O)(=O)N4CCc5ccccc5C4)cc3)sc2c1
inactive: [1] | [11] | [3]

COc1cccc(N2CCN(c3ncnc4c3cnn4-c3ccc(C)cc3C)CC2)c1
inactive: [1] | [11]

CC(=O)N(C1=C(Cl)C(=O)c2ccccc2C1=O)C1CCCCC1
inactive: [1] | [11]

O=C(NCCc1ccccc1)C(c1cccs1)N(C(=O)CCl)c1ccc(Cl)cc1 (configuration not stated)
inactive: [1] | [11]

Cc1ccc(C(=O)O/N=C(\N)c2ccccn2)cc1
inactive: [1] | [11]

COc1ccccc1N(C(C)=O)C1=C(Cl)C(=O)c2ccccc2C1=O
inactive: [1] | [11]

CC(C)c1ccc(-c2nc3ccccc3s2)cc1
inactive: [1] | [11]

COc1ccc(N(Cc2cc3cc(OC)ccc3[nH]c2=O)S(=O)(=O)c2ccc(NC(C)=O)cc2)cc1
inactive: [1] | [11]

COc1ccc(N2C(=O)CC(Sc3nnnn3-c3ccc(F)cc3)C2=O)cc1 (configuration not stated)
inactive: [1] | [11]

C=CCC[C@@H](Cc1ccc(F)cc1)C(=O)OC[C@@H](Cc1c[nH]c2ccccc12)NC(=O)[C@H](CC=C)CC(=O)N(CCO)Cc1ccccc1
inactive: [1] | [11] | [3]

COC(=O)C1=C(C)N(Cc2ccc(C(F)(F)F)cc2)C(=NCc2ccccc2)NC1c1cccc(F)c1 (configuration not stated)
inactive: [1] | [11]

COc1ccc(Oc2ccc(/C=C/C(=O)c3cccc(OC)c3)cc2[N+](=O)[O-])cc1
inactive: [1] | [11]

Cc1cccc(-n2ncc(Cl)c(Cl)c2=O)c1
inactive: [1] | [11]

COc1ccc(C(=O)O/N=C(\N)c2ccccn2)cc1
inactive: [1] | [11]

COc1ccc(/C=C2\CN(Cc3ccccc3)C/C(=C\c3ccc(OC)cc3OC)C2=O)c(OC)c1
inactive: [1] | [11]

CC(C)Nc1ccc(Nc2ccnc3cc4ccccc4cc23)cc1
inactive: [1] | [11]

CCC[C@@H](CN[C@@H](CNC)[C@H](C)CC)NCC1CCC(C(C)(C)C)CC1 (some centres not stated)
inactive: [1] | [11]

Cc1ccc(C(=O)Nc2cnc3ccccc3c2)cc1
inactive: [1] | [11]

C#CC(=O)N(c1ccc(OC)cc1OC)C(C(=O)NC1CCCC1)c1cccs1 (configuration not stated)
inactive: [1] | [11]

C(=C\c1ccc(C2[C@@H]3CN(Cc4ccc5c(c4)OCO5)C[C@H]2N3)cc1)/c1ccccc1 (some centres not stated)
inactive: [1] | [11]

C/C(=N\NC(=O)c1n[nH]c2c1CCC2)c1cccs1
inactive: [1] | [11]

COc1cc(NC(=O)c2ccc([N+](=O)[O-])o2)ccc1NC(=O)c1ccco1
inactive: [1] | [11] | [3]

CCCCCCCN(C(=O)CCl)c1cccc(C)c1
inactive: [1] | [11]

CS(=O)(=O)c1ccc(C(=O)OCC(=O)NCc2cccs2)cc1[N+](=O)[O-]
inactive: [1] | [11]

O=C(CCl)N=c1sccn1Cc1ccc(Cl)cc1Cl
inactive: [1] | [11]

C(=N\Nc1nc2ccccc2s1)/c1ccccn1
inactive: [1] | [11]

O=C(Cn1ncc(Cl)c(Cl)c1=O)NC(=O)NC1CCCCC1
inactive: [1] | [11] | [3]

C=C1C(=O)[C@]23C[C@H]1CCC2[C@@]1(C)C(C[C@@H]3O)[C@](C)(C(=O)OC)CC[C@@H]1O (some centres not stated)
inactive: [1] | [11]

Cc1ccc(S(=O)(=O)c2ncccc2[N+](=O)[O-])cc1
inactive: [1] | [11]

COc1cccc(/C=N/Nc2nc(Nc3ccc([N+](=O)[O-])cc3)nc(N3CCCC3)n2)c1O
inactive: [1] | [11]

Cc1nc2c(=O)n(C)c(=O)n(C)c2nc1Cl
inactive: [1] | [11]

CCOC(=O)/C=C/C(=O)Nc1cc(S(=O)(=O)Nc2ccc(OC)cc2)ccc1N1CCOCC1
inactive: [1] | [11] | [3]

O=C(NC(Nc1nc2ccc([N+](=O)[O-])cc2s1)(C(F)(F)F)C(F)(F)F)c1cccnc1
inactive: [1] | [11] | [3]

C=CC[C@@H](CC(=O)N[C@H](CO)Cc1ccccc1)C(=O)N[C@H](COC(=O)[C@@H](CC=C)Cc1ccc(F)cc1)Cc1c[nH]c2ccccc12
inactive: [1] | [11] | [3]

O=C(c1ccco1)N1N=C(c2ccc(Br)cc2)CC1(O)C(F)(F)F (configuration not stated)
inactive: [1] | [11] | [3]
